# According to article PMC4552634, “A New Set of Chemical Starting Points with Plasmodium falciparum Transmission-Blocking Potential for Antimalarial Drug Discovery” (PLoS ONE, 2015):
# The whole screen tested about 13,000 compounds, of which about 3,200 (25%) showed an effect of 50% or more. The list shows a part of the results.
# Tested on: P. falciparum stage V gametocytes
# Set-up: BacTiter-Glo ATP luminescence viability of purified stage V gametocytes in 384-well plates, per cent inhibition versus DMSO
# Conditions: 48 h, 5 µM; inhibitor
row,SMILES,% Inhibition
1,Cc1cc(C)cc(OCC(O)CN(Cc2cc(Cl)cc(Cl)c2)C(=O)Nc2ccccc2Cl)c1 (centres unmarked) [TCMDC-141476],13.96%
2,CCN(CC)CCN(Cc1ccc(-c2ccc(C(F)(F)F)cc2)cc1)C(=O)Cn1c(CCc2cccc(F)c2F)cc(=O)cc1-c1ccccc1 [TCMDC-141688],100.1%
3,CC(=O)Nc1ccc(Nc2ncc([N+](=O)[O-])c(Nc3ccccc3C(N)=O)n2)cc1 [TCMDC-138731],-8.61%
4,O=C(Nc1cccc(CN2CCN(C(=O)c3ccccc3)CC2)c1)c1cccs1 [TCMDC-136325],14.84%
5,CN1CCN(CCCN(Cc2ccc(-c3cccc(CNCc4ccc5c(c4)OCO5)c3)cc2)C(=O)CCC2CCCC2)CC1 [TCMDC-140751],61.11%
6,O=C(Nc1ccc(Cn2ncc(N3CCCNCC3)c(Cl)c2=O)cc1)Nc1cccc(C(F)(F)F)c1 [TCMDC-141925],-42.22%
7,CCCN1CCC=C(c2cccc(Nc3nccc(Nc4cc(OC)ccc4C)n3)c2)C1 [TCMDC-138668],37.96%
8,COc1ccc2nccc([C@@H](O)CN3CCC(NCc4nc5cc(F)c(F)cc5[nH]4)CC3)c2c1 [TCMDC-140665],66.97%
9,Cc1cccc(-c2cc3cc(Nc4ccnc5cc(-c6nccs6)ccc45)ccc3[nH]2)c1 [TCMDC-138348],-37.38%
10,C=C[C@H]1CN(CCCCCCC)CC[C@H]1CCN(C)c1ccnc2ccc(OC)cc12.O=C(O)C(=O)O [TCMDC-139276],8.689%
11,COc1ccc(S(=O)(=O)NC2CCN(c3ccc(C(F)(F)F)cc3NC(=O)OCC(C)C)CC2)cc1 [TCMDC-134275],14.87%
12,Oc1c(CN2CCCC(C(F)(F)F)C2)cc(Cl)c2ccccc12 (centres unmarked) [TCMDC-124857],96.48%
13,COc1cc2ncnc(Nc3ccc(Br)c(Cl)c3)c2cc1OC [TCMDC-131909],14.07%
14,COc1cc(Cc2cnc(N)nc2N)ccc1OCc1ccc(NC(C)=O)cc1 [TCMDC-138675],89.66%
15,Nc1nc(N)c2c(ccc3nn(S(=O)(=O)N4CCCC4)cc32)n1 [TCMDC-137854],1.328%
16,CCCCCCCN(Cc1ccc(OC(C)(C)C(=O)OCC)cc1)C(=O)Cc1ccc(F)cc1F [TCMDC-131920],13.51%
17,COC(=O)c1ccc(NC(=O)Nc2cccc(CCNCc3ccccc3)c2)cc1 [TCMDC-141910],76.66%
18,Clc1ccc2c(Cl)c(CNCCCNc3nc4ccccc4[nH]3)[nH]c2c1 [TCMDC-139967],-22.32%
19,CCOC(=O)c1ccc(-c2cnc(N)c(-c3nc4c(C)cccc4[nH]3)c2)cc1 [TCMDC-135560],19.55%
20,O=C(Cc1ccccc1)NC1CCN(c2ccnc3cc(Cl)ccc23)C1 (stereo not drawn) [TCMDC-133663],-4.28%
21,COc1ccc2nccc([C@@H](O)CN3CCC(NCCOc4ccccc4C#N)CC3)c2c1 [TCMDC-140712],9.495%
22,CN1CCC(NCc2cccc(-c3cccc(-c4nc5ccc(C(F)(F)F)cc5[nH]4)c3)c2)CC1 [TCMDC-132735],38.83%

row,SMILES,% Inhibition
1,O=C(/C=C/c1ccc(Cl)c(Cl)c1)NCCCCCN1CCN(C(=O)Nc2ccc(Cl)c(C(F)(F)F)c2)CC1 [TCMDC-135735],-27.61%
2,O=C(/C=C/c1ccc(Cl)c(Cl)c1)NCCCCCN1CCC(NC(=O)NCCc2ccccc2)CC1 [TCMDC-135707],-32.39%
3,CCc1ccc(-c2nc3cc(NC(=O)c4ccc([N+](=O)[O-])o4)ccc3o2)cc1 [TCMDC-123924],1.176%
4,CN1CCN(CCCSc2ccc3c(c2)ncn3-c2cc(OCc3ccccc3C(F)(F)F)c(C(N)=O)s2)CC1 [TCMDC-135408],12.22%
5,O=C(/C=C/C=C/c1ccc(Cl)c(Cl)c1)NCCCCCN1CCCC2CCCCC21 (centres unmarked) [TCMDC-139469],92.39%
6,CC(C)N1CCN(C(CN2CCN(CCCOc3cccc4ccccc34)CC2)c2ccc(F)cc2)CC1 (stereo not drawn) [TCMDC-135494],68.95%
7,N#Cc1cc(C(=O)c2cc(Cl)ccc2O)cn(-c2cc(Cl)cc(Cl)c2)c1=O [TCMDC-125188],-6.306%
8,O=C(CCc1c[nH]cn1)Nc1cccc(-c2ccc(-c3nc4cc(F)ccc4[nH]3)s2)c1 [TCMDC-132160],19.34%
9,O=C(NCCN1Cc2ccccc2C1=O)c1ccc(Oc2ccc(C(=O)NCCN3Cc4ccccc4C3=O)cc2)cc1 [TCMDC-125669],22.87%
10,S=C(NCCc1ccc(Cl)cc1)N1CCC(CN2CCC(c3c[nH]c4ccccc34)CC2)CC1 [TCMDC-140193],39.79%
11,Nc1ncc(-c2ccccc2)cc1/C=C/c1cccnc1 [TCMDC-135534],59.51%
12,O=c1[nH]c2c(cc1CNC1CCCCC1)c(-c1cccc(F)c1)nn2-c1ccccc1 [TCMDC-125867],39.49%
13,COc1cccc(-c2cnc(N)c(-c3nc4cc(Cl)c(F)cc4[nH]3)c2)c1 [TCMDC-138792],26.62%
14,CCn1c(-c2nonc2N)nc2c(-c3ccc(CO)o3)ncc(OCCCN)c21 [TCMDC-133807],-40.81%
15,O=C(NCC1CCC(C(=O)NCc2cccc(C(F)(F)F)c2)CC1)c1ccc(O)c(-c2ccc(Cl)c(Cl)c2)c1 (stereo not drawn) [TCMDC-140886],8.372%
16,Cc1cccc2nc(-c3ccc(-c4cccc(CNCCCNS(C)(=O)=O)c4)s3)[nH]c12.O=C(O)C(F)(F)F [TCMDC-133078],-8.111%
17,COc1ccc2nccc([C@@H](O)CN3CCC(NCc4cc5c(Cl)cc(Cl)cc5[nH]4)CC3)c2c1 [TCMDC-140649],102.2%
18,Cc1ccc(NC(=O)c2cccc(CN3CCCN(Cc4cccc(O)c4)CC3)c2)cc1 [TCMDC-135961],28.04%
19,Cn1nc(-c2ccccc2F)c2cc(C(=O)NC3CCN(Cc4ccccc4)CC3)sc21 [TCMDC-123582],63.05%
20,C=CCC(CC=C)N1C(=O)C(c2ccccc2)(c2ccccc2)N=C1N [TCMDC-136807],5.028%
21,OCCCCCCNc1nc(NCc2ccccc2-c2ccc(C(F)(F)F)cc2)nc(N2CCNCC2)n1 [TCMDC-134126],66.94%
22,Nc1nc(N)c2c(ccc3c2ccn3CC2CC2)n1 [TCMDC-123991],40.96%

row,SMILES,% Inhibition
1,COc1ccccc1-c1cccc(-c2cccc(NC(=O)c3ccc([N+](=O)[O-])o3)c2)n1 [TCMDC-124800],105.3%
2,O=S(=O)(c1cc(Cl)sc1Cl)N(CCC(O)(C(F)(F)F)C(F)(F)F)Cc1cccc(O)c1 [TCMDC-133476],47.79%
3,COc1ccccc1NS(=O)(=O)c1cc(C(=O)Nc2ccc(N3CCOCC3)c(S(=O)(=O)Nc3ccccc3Cl)c2)ccc1Cl [TCMDC-125591],13%
4,Cc1ncccc1C(=O)Nc1cccc(-c2cccc(-c3nc4ccc(C(F)(F)F)cc4[nH]3)c2)c1 [TCMDC-136860],-20.59%
5,COc1cc2nc(N3CCC(CNC(=O)c4cccc5cccnc45)CC3)nc(N)c2cc1OC [TCMDC-138181],14.63%
6,Cc1cccc(-c2nc3[nH]c(=O)cc(NC(=O)C(C)C)n3n2)c1 [TCMDC-125001],-2.254%
7,CCN1CCC(N(Cc2ccc(-c3ccc(C(F)(F)F)cc3)cc2)C(=O)Cn2nc(C)c(=O)cc2SCc2ccc(F)cc2)CC1 [TCMDC-141284],72.73%
8,CC(C)Cn1ccc2c3c(N)nc(N)nc3ccc21 [TCMDC-137997],21%
9,COc1ccc(NC(=O)[C@H](CC(C)C)Nc2cc(C)nc(NCc3cccc(C)c3)n2)cc1 [TCMDC-134891],-4.805%
10,Cc1nnsc1C(=O)Nc1cccc(-c2ccc(-c3nc4ccccc4[nH]3)s2)c1 [TCMDC-137079],9.217%
11,Cc1cc(N/N=C/c2ccccc2[N+](=O)[O-])c2ccccc2n1 [TCMDC-123978],-75.07%
12,CC(C)CCNC(=N)Nc1ccc(OCCCOc2ccc(NC(=N)NCCC(C)C)cc2)cc1 [TCMDC-137615],100.2%
13,CO[C@H](C)[C@H](NC(=O)[C@H](CC(C)C)[C@H](CCC(F)(F)F)N(O)C=O)C(=O)Nc1nccs1 [TCMDC-138190],15.4%
14,CN(C)CCC(O)C=C(c1ccc(Cl)cc1)c1ccc(Cl)cc1 (centres unmarked) [TCMDC-132094],12.81%
15,CCN(CC)CCCOc1ccc(Nc2nccc(-c3c(-c4cccc(NC(=O)c5c(F)cccc5F)c4)nn4ccccc34)n2)cc1F [TCMDC-135920],94.91%
16,Cc1ccc(-c2cnc3[nH]cc(-c4ccc(C(=O)O)c(C)c4)c3c2)cc1C.O=C(O)C(F)(F)F [TCMDC-136381],18.23%
17,Nc1nccc2ccc(-c3ccncc3)cc12 [TCMDC-138929],32.25%
18,COc1ccc(CNC(=O)Nc2cc3cc(-c4ccc(CN(C)C)cc4)ccc3n3c(C)nnc23)cc1 [TCMDC-136719],118%
19,COc1cc(C)nc2ccc(NC(=O)Nc3cccc4ccccc34)cc12 [TCMDC-139397],-27.18%
20,O=C(/C=C/c1ccc(Cl)c(Cl)c1)NCCC1CCC(N2CCC(c3c[nH]c4ccccc34)CC2)CC1 (centres unmarked) [TCMDC-139823],54.15%
21,Clc1cccc(CNC2CCN(CC3CCCCC3)CC2)c1 [TCMDC-141659],7.676%
